Data on six compounds can be found in PubChem BioAssay (NCATS).

Experiment [1] is described as follows: Cell Viability - Hek293 (AID 427;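 active = compounds whose dose-response curve shows a full or clear partial loss of cell viability, called from curve shape rather than a numeric limit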;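 note: potency is the fitted concentration of half-maximal effect; cells exposed to compound for 40 hours at 37 °C before reading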). The note with it: qHTS. The method, boiled down: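 HEK293 cells in complete medium were exposed to compound for 40 hr at 37 °C, then cellular ATP was read by CellTiter-Glo luminescence. Data were normalized to DMSO (basal) and 100 uM tamoxifen (100% inhibition), and AC50 came from Hill fits.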
For orientation: qHTS replaces the single test concentration by a dilution series.

Experiment [2] is described as follows: Cell Viability - SK-N-SH (AID 435; calls by dose curve;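 note: potency is the fitted concentration of half-maximal effect; compound exposure lasted 40 h at 37 °C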). The settings on record: SK-N-SH neuroblastoma cell viability qHTS. In outline:
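CellTiter-Glo ATP luminescence, 20 min RT read; cells pre-plated 5 hr, compound 40 hr at 37 °C, 1500 cells/well, complete medium. Normalized DMSO = 0, 100 uM tamoxifen = 100% inhibition; Hill-fit AC50.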

The nature of experiment [3]: Cell Viability - N2a (AID 540).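 Note: plate controls were DMSO alone for no effect and tamoxifen control for full effect; nearly all actives have a fitted effect of over 45% in size.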 The settings on record: N2a mouse neuroblastoma cell viability; activity change, negative = cytotoxicity: at 92.2 µM (top of the series). The method, boiled down:
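Mouse neuroblastoma N2a cells (1500/well) were preincubated 5 hr at 37 °C, then exposed to compounds for 40 hr at 37 °C in complete medium. Viability was read as intracellular ATP by CellTiter-Glo luminescence; AC50 from Hill fits.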

The nature of experiment [4]: Cell Viability - H-4-II-E (AID 543). Note: % is set by controls: 0 for no effect and ±100 for the full control effect; nearly all actives have a fitted effect of over 35% in size. The note with it: H-4-II-E rat hepatoma viability; series mostly up to 92.2 µM. In outline: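 Rat hepatoma H-4-II-E cells (1500/well) were plated, incubated 5 hr at 37 °C, then exposed to compounds for 40 hr at 37 °C. Cellular ATP was read by CellTiter-Glo luminescence; AC50 came from Hill-equation fits of concentration-response data.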

Experiment [5] is described as follows: Cell Viability - SH-SY5Y (AID 544).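 Note: 0% = DMSO alone and -100% = 100 µM tamoxifen; nearly all actives have a fitted effect of over 55% in size.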 The settings on record: SH-SY5Y neuroblastoma cell viability; viability change, negative = cytotoxic: at 92.2 µM (top of the series). The method, boiled down:
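Human neuroblastoma SH-SY5Y cells (1500/well) in complete medium were exposed to compounds for 40 hr at 37 °C; intracellular ATP was then quantified by CellTiter-Glo luminescence after 20 min at room temperature. AC50 came from Hill-equation concentration-response fits.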

A short description of experiment [6]: Cell Viability - LYMP2-001 (AID 921).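 Note: 0% = DMSO only and full inhibition = tetraoctylammonium bromide control wells; nearly all actives have a fitted effect of over 70% in size.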 The note with it: LYMP2-001 lymphoblastoid cell viability; series mostly up to 92.2 µM. The method, boiled down:
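CellTiter-Glo luminescence (intracellular ATP) after 24 hr compound exposure at 37 C, 2500 lymphoblastoid cells/well in complete medium. AC50 fitted with standard Hill equation; tetraoctylammonium bromide positive control.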

Experiment [7] is described as follows: MultiTox-Fluor Cytotoxicity Assay - LYMP1-001 - Live Cells (AID 947).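 Note: 0% = DMSO only and full inhibition = tetraoctylammonium bromide control.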 The note with it: LYMP1-001 lymphoblastoid cells, live-cell protease fluorescence viability; series mostly up to 92.2 µM.
Experiment [8] in a line: Cell Viability - LYMP2-005 (AID 967).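 Note: plate controls were DMSO only for no effect and 92 µM tetraoctylammonium bromide control for full effect.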 The note with it: LYMP2-005 lymphoblastoid cell viability; series mostly up to 92.2 µM. The method, boiled down: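 Steps: seed 2500 LYMP2-005 cells/well, incubate 5 h at 37 C, add compound, incubate 24 h at 37 C, add CellTiter-Glo, wait 30 min at RT, read luminescence. Concentration-response data fitted to Hill equation for AC50.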
Experiment [9] is described as follows: Cell Viability - LYMP2-009 (AID 968).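 Note: 0% = DMSO alone and the full-kill end = tetraoctylammonium bromide at 92 µM; nearly all actives have a fitted effect of over 55% in size.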 The settings on record: LYMP2-009 lymphoblastoid cell viability; series mostly up to 92.2 µM.
Experiment [10] is described as follows: Cell Viability - LYMP2-015 (AID 971).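 Note: 0% = DMSO only and full effect = 92 µM tetraoctylammonium bromide; nearly all actives have a fitted effect of over 55% in size.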 The note with it: LYMP2-015 lymphoblastoid cell viability; series mostly up to 92.2 µM. In outline: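 Human lymphoblastoid cells (2500/well) in complete medium were preincubated 5 hr at 37 C, then compound-treated 24 hr at 37 C. Intracellular ATP was read by CellTiter-Glo luminescence after 30 min at room temperature; AC50 came from Hill-equation concentration-response fits.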

A short description of experiment [11]: Cell Viability - LYMP2-019 (AID 973).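 Note: 0% = DMSO alone and full effect = 92 µM tetraoctylammonium bromide; nearly all actives have a fitted effect of over 55% in size.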 The note with it: LYMP2-019 lymphoblastoid cell line viability; series mostly up to 92.2 µM. In outline:
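Human lymphoblastoid cells were seeded at 2500 cells/well, preincubated 5 hr at 37 C, then exposed to compounds for 24 hr at 37 C in complete medium. Intracellular ATP was measured by CellTiter-Glo luminescence; AC50 from Hill fits.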

Experiment [12] is described as follows: Cell Viability - LYMP2-021 (AID 974). The note with it: LYMP2-021 lymphoblastoid cells viability; series mostly up to 92.2 µM. The method, boiled down: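 Human lymphoblastoid cells (2500/well) were preincubated 5 hr at 37 C, then exposed to compounds for 24 hr at 37 C in complete medium. Intracellular ATP was read by CellTiter-Glo luminescence; AC50 came from Hill-equation fits of concentration-response data.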

Experiment [13] in a line: Cell Viability - LYMP2-002 (AID 977).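 Note: compound exposure lasted 24 h at 37 °C; plate controls were DMSO only for no effect and 92 µM tetraoctylammonium bromide for full effect.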 The note with it: LYMP2-002 lymphoblastoid cell viability, qHTS; series mostly up to 92.2 µM. In outline: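 Cytotoxicity is scored as concentration-dependent loss of cellular ATP in a human lymphoblastoid line after 24 hr compound treatment at 37 C. AC50 is obtained by modelling concentration-response data with the Hill equation.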

Experiment [14] can be described thus: Cell Viability - LYMP2-010 (AID 981). The note with it: LYMP2-010 lymphoblastoid cell viability, qHTS; series mostly up to 92.2 µM. In outline:
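Human lymphoblastoid LYMP2-010 cells (2500/well) were preincubated 5 hr at 37 C, then exposed to compounds for 24 hr at 37 C in complete medium. Intracellular ATP was measured by CellTiter-Glo luminescence after 30 min at room temperature; AC50 from Hill-fitted concentration-response.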

The nature of experiment [15]: Cell Viability - LYMP2-012 (AID 982). The note with it: LYMP2-012 lymphoblastoid cell viability qHTS; series mostly up to 92.2 µM.
Experiment [16] in a line: qHTS assay for small molecule agonists of retinoid X receptor alpha signaling (AID 588544). The settings on record: HEK293T RXRa-UAS-bla, beta-lactamase reporter, 18 h; 530 nm emission.
Experiment [17] is described as follows: qHTS assay for small molecule antagonists of retinoid X receptor alpha signaling (AID 588546; active = well fitted inhibition curve with a large enough effect in the signal ratio, with a control signal flat, not every such curve was filed as active; the % refers to the signal ratio;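 note: cells stimulated with 9-cis-retinoic acid as agonist; % is set by controls: 0 for no effect and ±100 for the full control effect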). The settings on record: HEK293T RXRa-UAS-bla, beta-lactamase ratio, antagonist mode; measured here: W530 green channel, cytotoxicity proxy. In outline:
(§1)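 Beta-lactamase reporter inhibition, read as CCF4 fluorescence ratio (ex 405, em 460/530 nm) after 2 h at RT. HEK293T UAS-bla cells, 2500/well, were stimulated with 9-cis-RA at 500 or 100 nM final alongside test compound for 18 h at 37 C.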

In experiment [18] the target is Retinoic acid receptor RXR-alpha (Homo sapiens) (UniProt P19793). The description is as above. The note with it: HEK293T RXRa-UAS-bla, beta-lactamase ratio, antagonist mode. In outline:
as §1

The nature of experiment [19]: qHTS assay for small molecule disruptors of the mitochondrial membrane potential - 5 hr assay (AID 651755; calls by dose curve; note: % is set by controls: 0 for no effect and ±100 for the full control effect; nearly all actives have a fitted effect of over 40% in size). The note with it: JC-1-type ratio dye; series mostly up to 92.2 µM. In outline:
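HepG2, 2,000 cells/well, overnight attach; cpd or DMSO 5 hr, 37C/5% CO2; Mito-MPS 30 min 37C; fluor 490/535 + 540/590 nm.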

Experiment [20] in a line: qHTS assay for small molecule agonists of the antioxidant response element (ARE) signaling pathway measured by Nrf2-dependant transcriptional activity (AID 720636; active = well fitted curve in the direction sought with a large enough effect in the repeat runs; an effect the other way counts as inactive or inconclusive;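 note: HepG2 cells with an ARE-driven luciferase reporter; % of control where 0% means no effect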). The settings on record: ARE-luc HepG2, Nrf2 luciferase reporter, 16 h; series mostly up to 92.4 µM. In outline:
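Attachment 6 hr at 37 C, then compound versus DMSO vehicle for 16 hr in ARE-luc HepG2 cells (1% dialyzed FBS); luminescence recorded 30 min after ONE-Glo addition at room temperature.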

Structures are written as SMILES. Several values for one entry are separate records, joined by “and”; a condition that tells them apart may be missing. Identical values can stand only once. Records with an inconclusive call do not appear. Activity calls are given as the source filed them. Unless noted, calls come from the whole dose curve; as a rule, active = well fitted curve in the direction sought with a large enough effect; inconclusive = small, poorly fitted or top-dose-only effect, or another doubt; inactive = no such curve, though single readings can be large; an effect the other way counts as inactive or inconclusive.

Chain of Retinoic acid receptor RXR-alpha (Homo sapiens) (P19793 whole entry, looked up): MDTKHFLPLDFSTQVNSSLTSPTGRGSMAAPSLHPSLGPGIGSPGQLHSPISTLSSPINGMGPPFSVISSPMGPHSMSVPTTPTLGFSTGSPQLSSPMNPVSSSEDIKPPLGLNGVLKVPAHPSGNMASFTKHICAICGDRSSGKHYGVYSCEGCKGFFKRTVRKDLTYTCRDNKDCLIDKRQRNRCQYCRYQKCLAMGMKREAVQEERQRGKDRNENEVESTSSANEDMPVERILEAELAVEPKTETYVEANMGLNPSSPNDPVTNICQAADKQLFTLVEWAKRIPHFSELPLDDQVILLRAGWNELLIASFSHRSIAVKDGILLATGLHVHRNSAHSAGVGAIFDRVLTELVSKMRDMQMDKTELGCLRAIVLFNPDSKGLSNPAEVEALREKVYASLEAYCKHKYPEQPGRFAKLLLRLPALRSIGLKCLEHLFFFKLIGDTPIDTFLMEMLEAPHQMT

Regarding `O=C(OCc1ccccc1)c1ccccc1O`, the Potency in [1] and in [2] was > 92 µM (inactive) each time. Also, the activity change, negative = cytotoxicity in experiment [3] is -11.2% (inactive). Moreover, the Potency entry in experiment [4], in [5], in experiment [6], in experiment [7], in experiment [8] and in experiment [9] was “inactive” each time. The Potency entry in experiment [10], in [11], in experiment [12], in experiment [13], in [14] and in experiment [15] was “inactive” each time. Further, the Potency entry in experiment [19] and in [20] was “inactive” in each case. For the same compound, the max response in experiment [16] is -8.01% and -0.712%; in experiment [17], -7.45% and -18.3%; in experiment [18], -0.686% (inactive) and -0.189% (inactive).
Turning to `CC(=O)OC(C(=O)c1ccccc1)c1ccccc1` (stereo unspecified), the Potency in [1] and in [2] was > 92 µM (inactive) throughout. Moreover, the activity change, negative = cytotoxicity in [3] is -7.31% (inactive). Also, the Potency entry in experiment [4], in experiment [5], in experiment [6], in experiment [7], in experiment [8] and in experiment [9] was “inactive” each time. In addition, the Potency result in [10], in experiment [11], in [12], in experiment [13], in experiment [14] and in [15] was “inactive” in each case. Also, the Potency entry in experiment [19] and in experiment [20] was “inactive” each time. Also, the max response is -6.96% in experiment [16], -6.89% in [17] and 22.3% (inactive) in experiment [18].
Consider `c1ccc2ncccc2c1`, for which the Potency in [1] and in experiment [2] was > 92 µM (inactive) each time. For the same compound, in experiment [3], the activity change, negative = cytotoxicity is -5.79% (inactive). The Potency result in experiment [4], in [5], in experiment [6], in [7], in [8] and in experiment [9] was “inactive” in each case. In addition, the Potency result in experiment [10], in experiment [11], in experiment [12], in experiment [13], in experiment [14] and in experiment [15] was “inactive” each time. Also, the Potency entry in experiment [19] and in experiment [20] was “inactive” in each case. The max response was 5.03% in [16], -0.528% in experiment [17] and 0.834% (inactive) in [18].
Turning to `OC1CCCCC1`, the Potency in [1] and in experiment [2] was > 92 µM (inactive) each time. For the same compound, the activity change, negative = cytotoxicity in experiment [3] was -3.26% (inactive). Moreover, the Potency result in [4], in [5], in experiment [6], in experiment [7], in [8] and in [9] was “inactive” each time. For the same compound, the Potency entry in experiment [10], in experiment [11], in [12], in experiment [13], in [14] and in experiment [15] was “inactive” throughout. Further, the Potency entry in [20] was “inactive”. In addition, the max response is -4.1% in [16], 10.1% in experiment [17] and -3.43% (inactive) in [18].
In the case of `COc1ccc([N+](=O)[O-])cc1N`, the Potency in experiment [1] and in [2] was > 92 µM (inactive) in each case. Further, the Potency result in experiment [4], in [5], in [6], in experiment [7], in experiment [9] and in [10] was “inactive” throughout. Moreover, the Potency entry in experiment [11], in [12], in experiment [13], in experiment [14], in [15] and in experiment [19] was “inactive” each time. Besides, in experiment [20], the Potency entry is “inactive”. For the same compound, the max response in [16] is -3.38% and -0.384%; in experiment [17], 0.433% and 4.58%; in experiment [18], 4.59% (inactive) and -0.147% (inactive).
In the case of `c1c[nH]cn1`, the Potency in experiment [1] and in experiment [2] was > 92 µM (inactive) in each case. The activity change, negative = cytotoxicity in experiment [3] was -11.6% (inactive). Moreover, the Potency result in experiment [4], in experiment [5], in [6], in experiment [8], in experiment [9] and in [10] was “inactive” in each case. Further, the Potency entry in experiment [11], in [12], in experiment [13], in experiment [14], in [15] and in experiment [19] was “inactive” in each case. Further, in experiment [20], the Potency entry is “inactive”. Moreover, the max response in [16] was 1.75%; in experiment [17] it was -8.47%; in experiment [18] it was -1.89% (inactive).
